Test results taken from PubChem BioAssay AID1159614 (National Center for Advancing Translational Sciences (NCATS), 2016).
Out of some 45,000 compounds screened, about 65 (0.1%) were called active. Calls come from the whole dose curve; as a rule, active = well fitted activation curve with a large enough effect; inconclusive = small, poorly fitted or top-dose-only effect; inactive = no such curve, though single readings can be large or run the other way. Many of the other results were omitted from the sample, so actives are more common in it than they were.

The molecules below were run against Galactocerebrosidase (Homo sapiens) (UniProt P54803) (assay: A Novel Cell-Based Assay to Identify Small Molecules for B -Galactocerebrosidase). Settings: 145M-Twi-hGALC-G270D cells (Twitcher mouse brain line with human GALC G270D), HMU-beta-Gal fluorescence, 48 h; series mostly up to 57.5 µM.
Description: Lysosomal storage diseases (LSDs) are caused by genetic mutations in genes encoding proteins important for normal lysosomal function. Globoid cell leukodystrophy (GLD), mostly known as Krabbe disease, is a prototype of the neurological LSDs caused by deficiency of beta-galactocerebrosidase (GALC). In brain specimens of GLD patients, psychosine levels are substantially elevated. At elevated concentrations, psychosine becomes cytotoxic to neuronal cells, particularly to oligodendrocytes (OLG), neural cells responsible for myelin formation. Therefore, the biochemical disturbances in GLD are manifested by different degrees of brain demyelination resulting in a broad spectrum of neurological manifestations. Most of the FDA-approved therapies are based on enzyme replacement therapeutic (ERT) agents, which treat non-neurological symptoms of Gaucher disease, Fabry disease, few mucopolysaccharidoses and Pompe disease. Unfortunately, in GLD, a primarily neurological LSD, ERT agents, as large molecular weight molecules unable to cross the blood-brain barrier, which makes this an inefficacious therapeutic approach. In GLD, increasing the residual GALC activity just above the critical threshold (~10% of wild type enzymatic activity), the cytotoxic levels of psychosine will be reduced, avoiding the OLGs apoptosis and the subsequent demyelination process. This will translate in disease stabilization and amelioration of GLD patient symptoms.
A cell-based assay in 1,536-well plate format was developed to implement a quantitative high-throughput screening (qHTS) assay using GLD-disease relevant cells to identify small molecules that produce enhancements of the residual enzymatic activity levels of mutants GALC found and prevalent in GLD patients. Compounds that are active may therefore have some therapeutic application for GLD. After the treatment of live cells for a determined period, using a fluorescent GALC specific substrate, the mutant residual GALC activity is measured. This cell-based qTHS assay was used to screen part of the MLPCN library for small molecule able to increase the mutant GALC enzymatic activity. In this assay, increased fluorescent signal corresponds to enhanced levels of mutant GALC residual enzymatic activity. Activation is the desired outcome for this assay.
NIH Chemical Genomics Center [NCGC]
NIH Molecular Libraries Probe Centers Network [MLPCN]
Assay Submitter (PI): Gustavo Maegawa MD,PhD, University of Florida, Gainesville, FL
2)#Two cell lines were established for the assay: 145M-Twi-hGALC-G270D (brain-derived Twitcher cell line stably expressing human GALC-G270D) and 145M-Twi-hGALC-WT (same 145M-Twi stably expressing human GALC wild type). The Twitcher is the murine C57B/6 model for GLD with naturally occurring homozygous nonsense GALC mutation. The 145M-Twi cell line was established at Maegawa lab (Ribbens J et al 2014).
a.#Media: DMEM/F12 (1:1) with 10% fetal bovine-serum (FBS) with penicillin/streptomycin (PS-1X - 100 I.U./mL of penicillin+100 ug/mL of streptomycin).
b.#The 6-Hexadecanoylamino-4-methylumbelliferyl-b-D-galactoside (HMU-B-gal) substrate was prepared as per Wiederschain et al 1992. Using 20-mL borosilicate tubes, 2.20 mg of HMU-b-Gal was added in each tube to prepare substrate-film with a final air-nitrogen stream evaporation to remove all diluent solvents.
c.#The HMUb-Gal substrate buffer consists of 0.2 M Na2HPO4 (sodium phosphate dibasic)/ 0.1 M Citric Acid with the pH adjusted to 5.2 using HCl. Sodium Azide at 0.02% and Sodium Taurocholate (NaTC) at 1 mg/mL were added to this substrate buffer.
d.#The HMU-b-Gal stopping buffer consist of 0.5 M NaHCO3 (sodium bicarbonate) /0.5 M Na2CO3 (sodium carbonate). […] Triton X-100 at 0.25% was added.
4)#Preparation of HMU-b-Gal substrate tubes
Adding 18.6 mL of the HMUb-Gal substrate buffer to each 20-mL tube (2.20 mg of HMU-b-Gal) will reach a concentration of 0.2 mM. Vortex well the tube until the solution is fully homogenized (clear cloudy solution). […]
Note: nearly all actives have a fitted effect of over 65% in size.

Galactocerebrosidase (Homo sapiens), sequence (P54803 whole entry G286D): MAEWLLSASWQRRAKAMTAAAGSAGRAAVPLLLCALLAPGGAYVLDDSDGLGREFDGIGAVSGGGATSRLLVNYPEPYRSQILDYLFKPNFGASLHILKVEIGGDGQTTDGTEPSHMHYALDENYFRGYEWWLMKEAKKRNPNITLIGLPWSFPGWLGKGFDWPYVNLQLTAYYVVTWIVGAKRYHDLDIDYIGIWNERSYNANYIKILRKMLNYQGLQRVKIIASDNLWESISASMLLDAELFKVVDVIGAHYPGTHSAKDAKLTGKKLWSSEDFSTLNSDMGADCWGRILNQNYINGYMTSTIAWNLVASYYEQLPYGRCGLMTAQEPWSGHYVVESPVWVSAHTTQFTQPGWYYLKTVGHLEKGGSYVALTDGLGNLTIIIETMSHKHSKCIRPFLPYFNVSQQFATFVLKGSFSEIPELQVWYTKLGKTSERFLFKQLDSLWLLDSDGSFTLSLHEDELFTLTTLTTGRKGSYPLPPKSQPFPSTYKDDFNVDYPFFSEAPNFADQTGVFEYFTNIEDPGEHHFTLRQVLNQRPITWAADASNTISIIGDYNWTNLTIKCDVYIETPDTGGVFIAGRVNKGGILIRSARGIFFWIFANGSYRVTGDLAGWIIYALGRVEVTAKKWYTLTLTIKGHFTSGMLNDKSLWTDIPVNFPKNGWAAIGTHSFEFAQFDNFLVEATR

Potency, inactive:
Cc1ccc(-c2nnc3c4ccccc4c(C)nn23)cc1NC(=O)c1cccc(Br)c1
CCOc1ccc(-c2cc3c(=O)n(CC(=O)NCc4ccc(OC)cc4)ccn3n2)cc1
O=C(O)c1c(CNCc2cccc(F)c2)c2ccccc2n1Cc1ccccc1
COc1cccc(NC(=O)CCNS(=O)(=O)c2ccc3c(c2)oc(=O)n3C)c1
CCc1ccc(-n2nc(C)c3c(C)cc(=O)n(CC(=O)Nc4ccc(F)cc4C)c32)cc1
CC(C)(C)C1CCc2c(sc(NC(=O)c3ccccc3F)c2C(=O)N2CCCCC2)C1 (stereo unspecified)
CCOC(=O)c1ccc(-c2ccc(/C=C(\C#N)C(=O)Nc3ccc(C)cc3)o2)cc1
Cc1ccc2cccc(NC(=O)c3ccc(OC(C)C)cc3)c2n1
CCCCOCCOC(=O)c1cccnc1
CCOc1ccccc1NC(=O)CCS(=O)(=O)c1cccc2nsnc12
CCOc1ccc(Nc2nc3c(S(=O)(=O)c4cccc(Cl)c4)nnn3c3ccsc23)cc1
COc1ccc(S(=O)(=O)c2cn(C)c3cc(N4CCCCC4)c(F)cc3c2=O)cc1
O=C(CCS(=O)(=O)c1ccc2c(c1)NC(=O)CO2)Nc1cccc(C(F)(F)F)c1
CC(=O)c1ccc(NC(=O)CSc2nc(-c3ccccc3F)nc3c2c(=O)n(C)c(=O)n3C)cc1
CCOc1ccc(N(CC)S(=O)(=O)N2CCCC(C(=O)Nc3ccc(C(C)=O)cc3)C2)cc1 (stereo unspecified)
CCOC(=O)c1cc2c(=O)n3ccccc3nc2n(CC2CCCO2)c1=NC(=O)c1ccccc1Br (stereo unspecified)
COCCNC(=O)CCCN1C(=O)c2ccccc2Sc2ncccc21
Cc1ccc(O)c(NC(=O)c2cc(-c3ccc(F)cc3)no2)c1
COc1ccc(S(=O)(=O)NCC(c2ccc(N(C)C)cc2)N2CCc3ccccc32)cc1OC (stereo unspecified)
CCc1ccc(NC(=O)CCCc2nnc3n(CCCOC)c(=O)c4sccc4n23)cc1
Cc1ccc2c(c1)-c1c(cnn1CC(=O)Nc1ccccc1C#N)CO2
O=C(NCCc1ccccc1)C(=O)NCC(c1ccco1)S(=O)(=O)c1ccccc1 (stereo unspecified)
CCOC(=O)Cn1c(=O)n(C2CCCCC2)c2nc(-c3cccc(OC)c3)nc(C(N)=O)c21
CCOc1ccc(N(C)S(=O)(=O)c2cc(-c3cnc(C)o3)ccc2OC)cc1
CCc1ccc2ncc3c(-c4ccc(C)cc4)nn(CC(=O)NCc4ccccc4)c3c2c1
COc1ccc(-c2cn3c(n2)sc2cc(C(=O)Nc4ccc(F)cc4)ccc23)cc1
COc1cc(Cl)c(NC(=O)CC(C)S(=O)(=O)c2cc3c(cc2C)NC(=O)CO3)c(OC)c1 (stereo unspecified)
COc1cc(C(=O)NCCS(=O)(=O)N2CCN(c3ccccc3)CC2)cc(OC)c1OC
Nc1ncc(S(=O)(=O)Nc2ccc(OC(F)(F)F)cc2)cn1
Cc1ccc(C)c(Cn2c(CCCNC(=O)C3CCCCC3)nc3ccccc32)c1
COc1ccc(CNC(=O)CC2Oc3ccc(C)cc3NC2=O)cc1 (stereo unspecified)
CCN(CCCNC(=O)CSc1cc(=O)n(C)c2cc(Cl)ccc12)c1cccc(C)c1
COc1ccc(OCC(=O)Nc2cccc(C(=O)OCc3cc(=O)n4nc(C)sc4n3)c2)cc1
NC(=O)C1CCN(C(=O)c2cccc(NC(=O)c3nsc4ccccc34)c2)CC1
Cc1ccccc1C(=O)Nc1nnc(S(=O)(=O)N(C)c2ccc(Cl)cc2)s1
CCCCN(CC)C(=O)c1c[nH]c2ccc(S(=O)(=O)Nc3cccc(OC)c3)cc2c1=O
Cc1c(C(=O)N2CCCC2)oc2c1-c1nn(CC(=O)NCc3ccc(OC(C)C)cc3)cc1CC2
O=C(CN1C(=O)c2cccnc2Oc2ccc(Cl)cc21)NCCc1ccccc1
Cc1cccc(Nc2cc(C)nc(-n3nc(C)cc3C)n2)c1
COC(=O)c1cc(NC(=O)CCc2c(C)nc3c4c(C)cc(C)nc4nn3c2C)cc(C(=O)OC)c1
CCOc1ccc(NC(=O)c2cn(C3CCCCC3)c(=O)c3c2c2ccccc2n3C)cc1
Cc1ccc(Cn2cc(CCC(=O)NCc3ccc(OC(C)C)cc3)c3ccccc32)cc1
CCc1cnc2c(c1SCC(=O)c1ccccc1)c(=O)n(C)c(=O)n2C
Cc1ccccc1OCc1nc2c3cnn(-c4ccccc4F)c3ncn2n1
O=C(Nc1cccc(Cl)c1)c1csnn1
COc1ccc(C2C(=O)N(C3CCCCC3)CC(=O)N2Cc2ccccc2Cl)cc1OC (stereo unspecified)
O=C(Nc1ccc(OC(F)(F)F)cc1)C1CCCN(S(=O)(=O)c2ccc(Br)s2)C1 (stereo unspecified)
COc1ccc(-c2cc(-c3ccc(F)cc3)nc3c2COc2ccccc2-3)cc1
O=C(CCCCn1c(=O)c2ccccc2n(CC(=O)Nc2cccc(C(F)(F)F)c2)c1=O)NCc1ccc2c(c1)OCO2
CC(C)C(=O)Nc1nc2c(s1)CC(C(C)(C)C)CC2 (stereo unspecified)
Cc1ccc(CCNC(=O)C2CCN(c3nnc(-n4cccc4CNc4ccc(C)cc4)s3)CC2)cc1
CCCCCn1c(=O)[nH]c2cc(C(=O)NCCN(C)CCCC)ccc2c1=O
COc1ccc(C)cc1Nc1nc2ccccc2c2nnc(C)n12
Cc1ccc(NC(=O)CSc2nc3ccccc3c3nc(CCn4cncc4C)nn23)cc1F
Cc1ccc(Cl)cc1N1CCN(C(=O)c2cnc3c(-c4ccc(F)cc4)c(C)nn3c2C)CC1
COc1ccccc1/C=C/c1nc(C#N)c(NC(C)c2ccccc2)o1 (stereo unspecified)
CC(=O)N1c2ccccc2CC1C(=O)N1CCN(c2ccc(F)cc2)CC1 (stereo unspecified)
CCN(CC)c1nn2c(=O)c(C(=O)NCCc3ccccc3)cnc2s1
COc1ccc(C2Sc3ccccc3NC3=C2C(=O)c2ccccc23)c(OC)c1OC (stereo unspecified)
CC(=O)Nc1ccc2nc(SCCOc3cc(C)cc(C)c3)sc2c1
Cc1ccc(S(=O)(=O)c2c(Nc3cccc(Cl)c3)sc(C(=O)c3ccc4c(c3)OCO4)c2N)cc1
